PubChem BioAssay (NCI)
Where “and” joins values, the source holds several entries; their conditions need not be identical. Equal values may be shown once. This is part of a sample that, as a whole, favours compounds with a hit. Of some 83,000 tested, about 20% had one in any assay.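 Values shown are percent growth following 48 h exposure of cells in 96-well plates to a single concentration of compound; below 10 was considered active.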 Unmarked numbers belong to inactive results. Calls of active or inactive are those of the source.

Tested on: HL-60(TB) leukemia
Test: NCI-60 one-dose screen, 48 h (100 = growth as untreated, 0 = no growth, -100 = all killed)
Settings: 10 µM unless noted

CCOc1cc(CNc2ccc(N3CCOCC3)c(C(=O)O)c2)ccc1OC
growth: 106%

CCC(=O)OC1=C(C)SC2=NC(c3ccc(Cl)c(Cl)c3)=CC(c3cc(OC)c(OC)c(OC)c3)N21 (centres undefined)
growth: 97.8%

COC(=O)[C@H](NC(=O)C1(C)CCC[C@]2(C)[C@H]3C[C@H]4C(C(C)C)=C[C@]3(CC[C@@H]12)[C@@H]1C(=O)CCC(=O)[C@@H]14)C(C)C (some centres undefined)
growth: 103%

CNC(=S)Sc1ccc([N+](=O)[O-])cc1[N+](=O)[O-]
growth: -14.6% (active)

O=S(=O)(c1ccc(N/N=C\c2ccccc2)cc1)c1ccc(N/N=C/c2ccccc2)cc1
growth: 94.8%

O=C(O)c1ccc(=O)[nH]n1
growth: 111%

Fc1ccc(-c2cn3c(nc4ccccc43)c(-c3ccccc3)n2)cc1
growth: 99.8%

CCN(CC)CCCC(CNc1ccnc2cc(Cl)ccc12)c1ccc(Cl)cc1 (centres undefined)
growth: -40.4% (active) and -71% (active)

O=C(Nc1cccc(-n2cc(-c3ccncc3)c(-c3ccc(Cl)c(O)c3)n2)c1)Nc1cccc(C(F)(F)F)c1
growth: 12.5%

O=CN1CCCCC1
growth: 97%

CN(C)CCCn1c(=O)c2cc([N+](=O)[O-])ccc2c2cnc3[nH]ccc3c21
growth: 90.4%

Nc1nc(N)c(C=Nc2ccc(Br)cc2)c(Nc2ccc(Br)cc2)n1
growth: 90%

CC1CCC(C(=O)O)N1 (centres undefined)
growth: 79.7%

COc1cc(-c2nc(-c3nnc(-c4ccc(F)c(Cl)c4)o3)c3ccccn23)cc(OC)c1OC
growth: 56.4%
